High-throughput results deposited in PubChem by National Center for Advancing Translational Sciences (NCATS).
BLM helicase inh = inhibitors of human Bloom syndrome helicase BLM | P54132 | recombinant BLM DNA unwinding, fluorescence dequenching | Potency, µM (top dose mostly 56.1 µM), for inactives: at the top dose activity change, negative = inhibition, actives largely listed as inhibitors | 350,000 compounds, 0.2% hits;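 also: plate controls were vehicle for no effect and no enzyme for full effect; nearly all actives have a fitted effect of over 35% in size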
RECQ1 inh-1 = inhibitors of human RECQ1 DNA helicase | RECQ1 DNA unwinding, red fluorescence kinetic read | Potency, µM (titrated, usually from 57.3 µM), inactives show top-dose activity, negative = inhibition, actives largely listed as inhibitors | 240,000 compounds, 0.54% hits;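 also: plate controls were vehicle for no effect and no enzyme for full effect; nearly all actives have a fitted effect of over 30% in size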
Target sequence (P46063 whole entry, looked up): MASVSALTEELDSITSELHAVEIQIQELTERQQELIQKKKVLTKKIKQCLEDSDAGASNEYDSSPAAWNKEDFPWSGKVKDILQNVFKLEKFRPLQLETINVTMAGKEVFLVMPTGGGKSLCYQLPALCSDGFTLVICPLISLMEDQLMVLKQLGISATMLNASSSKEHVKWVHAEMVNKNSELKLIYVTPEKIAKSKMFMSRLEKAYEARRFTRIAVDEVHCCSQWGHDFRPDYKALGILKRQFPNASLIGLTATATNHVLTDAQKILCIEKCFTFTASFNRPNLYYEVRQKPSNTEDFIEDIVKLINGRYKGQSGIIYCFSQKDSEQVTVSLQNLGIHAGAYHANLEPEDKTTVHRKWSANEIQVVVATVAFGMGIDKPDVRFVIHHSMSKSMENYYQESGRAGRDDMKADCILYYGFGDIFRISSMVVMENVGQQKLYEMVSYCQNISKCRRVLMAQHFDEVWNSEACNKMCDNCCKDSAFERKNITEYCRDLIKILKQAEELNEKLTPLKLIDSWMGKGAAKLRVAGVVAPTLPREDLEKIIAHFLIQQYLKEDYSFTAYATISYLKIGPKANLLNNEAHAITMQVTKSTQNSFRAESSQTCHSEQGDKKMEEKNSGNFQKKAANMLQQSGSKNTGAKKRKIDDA
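RECQ1T1 50 nM; forked duplex (20 bp + 30-nt ss tails) 200 nM, ATP 2 mM final; pH 8.0, 2 mM MgCl2, 2.5 ug/ml poly(dI-dC); 15 min compound preincubation; discontinuous kinetic read over 2 h at RT.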
APE1 inh-1 = blocks human APE1 abasic DNA cleavage | P27695 | recombinant APE1, TAMRA/BHQ-2 abasic DNA cleavage fluorescence | Potency, µM (highest dose often 65.8 µM), for the others: at the highest dose activity change, negative = inhibition, hits mostly inhibitors | 350,000 compounds, 0.35% hits;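 also: plate controls were vehicle for no effect and reference inhibitor for full effect; nearly all actives have a fitted effect of over 55% in size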
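Readout is kinetic fluorescence (ex 525, em 598 nm) from cleavage of 50 nM TAMRA/BHQ-2 THF abasic duplex by 0.75 nM APE1, compound added 15 min beforehand at RT.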
RGS4 inhibitor = blocks human RGS4-accelerated GTP hydrolysis. Transcreener GDP fluorescence polarization, RGS4-accelerated GTP hydrolysis. P49798. 390,000 compounds, 0.039% hits. Potency, µM (doses to about 114 µM), without a hit: at the highest dose activity change, negative = inhibition, most hits filed as inhibitors. AID 504845; also: nearly all actives have a fitted effect of over 75% in size
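MLSMR compounds (23 nl, pin-transferred) preincubated 10 min at room temperature with a 500nM (2x) first reagent, then RGS4 at 900nM (2x) plus Transcreener GDP mix added; fluorescence polarization (620/688 nm) read before and after 90 min at 30 °C.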
GCN5L2 inh = blocks human GCN5L2 histone acetyltransferase; 390,000 compounds, 0.21% hits; Potency, µM (top dose mostly 58.9 µM), for the others: at the top dose activity change, negative = inhibition, hits mostly inhibitors; GCN5L2 HAT assay, ThioGlo1 CoA-SH fluorescence; AID 504327; Q92830
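qHTS, 1536-well. 20nM enzyme, pH 7.5 HEPES/EDTA/Tween-20 buffer; 15 min compound preinc., RT. Start: 75uM H3(1-25), 70uM AcCoA, 50uM ThioGlo1. Read Ex340/Em540 at t=0 (autofluorescence flag) and t=20 min.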
TDP1 block = inhibitors of human tyrosyl-DNA phosphodiesterase TDP1. Q9NUW8. recombinant TDP1, AlphaScreen DNA substrate cleavage. Potency, µM (highest dose often 130 µM), inactives show at the top dose activity change, negative = inhibition, most hits filed as inhibitors. 350,000 compounds, 0.28% hits. AID 485290; also: nearly all actives have a fitted effect of over 40% in size
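Here, a 5' biotin and 3' phosphotyrosine-FITC DNA oligonucleotide reports Tdp1 activity: intact substrate bridges AlphaScreen beads, while cleavage leaves a 3' phosphate and drops signal. All incubations at room temperature.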
DNA dye displace = DNA dye displacement counter-screen activity; shares compounds with APE1 inh-1; Potency, µM (highest dose often 28.5 µM), for the others: at the highest dose activity change, negative = inhibition, usual class: inhibitors; DNA fluorescent dye displacement counterscreen, fluorescence; 480 compounds, 7% hits;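 also: loss of thiazole orange fluorescence as the dye is displaced from duplex DNA; 0% = ThO with dsDNA and no compound and -100% = ThO without dsDNA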
Endo IV inh = Endo IV (E. coli) inhibition counter-screen; shares compounds with APE1 inh-1; E. coli Endo IV, fluorogenic AP-site DNA cleavage; Potency, µM (highest dose often 27.1 µM), for inactives: top-dose activity change, negative = inhibition, hits mostly inhibitors; 560 compounds, 4% hits; AID 2565;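 also: plate controls were uninhibited enzyme wells for no effect and no enzyme buffer wells for full effect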
APE1 inh-2 = APE1 (human) endonuclease inhibition, confirmation; shares compounds with APE1 inh-1; purified APE1, fluorogenic abasic-site DNA cleavage; Potency, µM (doses to about 57.1 µM), for inactives: top-dose activity change, negative = inhibition, actives largely listed as inhibitors; 750 compounds, 44% hits; AID 2572; also: nearly all actives have a fitted effect of over 30% in size
APE1 FP inh = APE1 (human) DNA binding inhibition, fluorescence polarization; AID 2573; shares compounds with APE1 inh-1; Potency, µM (top dose mostly 28.5 µM), without a hit: at the top dose activity, negative = inhibition, most hits filed as inhibitors; 480 compounds, 7% hits; APE1 binding to TAMRA-labelled double-stranded DNA, fluorescence polarization displacement
RECQ1 conf = confirmation of human RECQ1 helicase inhibitors. shares compounds with RECQ1 inh-1. RECQ1 helicase DNA unwinding, fluorescence. Potency, µM (doses to about 229 µM), for inactives: top-dose activity change, negative = inhibition, most hits filed as inhibitors. 610 compounds, 28% hits. AID 2708; also: nearly all actives have a fitted effect of over 45% in size
ADP FP counter = displaces ADP in a fluorescence polarization counter-screen for RECQ1 hits; shares compounds with RECQ1 inh-1; ADP fluorescence polarization displacement counterscreen; Potency, µM (titrated, usually from 228 µM), inactives show at the top dose activity change, negative = inhibition, hits mostly inhibitors; 530 compounds, 27% hits; AID 2711; also: nearly all actives have a fitted effect of over 45% in size
RECQ1 inh-2 = RECQ1 helicase inhibition confirmed, round 2. recombinant RECQ1 DNA unwinding, red fluorescence. 1,100 compounds, 15% hits. shares compounds with RECQ1 inh-1. Potency, µM (series often up to 119 µM), for the others: at the top dose activity, negative = inhibition, hits mostly inhibitors; also: nearly all actives have a fitted effect of over 50% in size
The depositor's hits bear a star; ! = repeats disagree; [ ] = another dose, or the depositor's remark. Most compounds without a hit are left out; they make up all but 0.87% or so of the library. Calls follow the shape of the dose curve; as a rule, active = well fitted curve in the direction sought with a large enough effect; inconclusive = small, poorly fitted or top-dose-only effect, or another doubt; inactive = no such curve, though single readings can be large; an effect the other way counts as inactive or inconclusive. Unless noted, % is scaled to controls: 0 for no effect and ±100 for the full control effect; potency is read from the fitted curve at half-maximal effect.

Screening Cc1cccc(OC2=NS(=O)(=O)c3ccccc32)c1 returned TDP1 block 2%.
Nc1ccc2c(c1Cl)C(=O)c1ccc(N)c(Cl)c1C2=O was read as BLM helicase inh 14µM*, RECQ1 inh-1 inconclusive, APE1 inh-1 8.9µM*, RGS4 inhibitor -9%, GCN5L2 inh inconclusive, TDP1 block 3.5µM*, DNA dye displace 6.3µM*, Endo IV inh inconclusive, APE1 inh-2 14µM*, APE1 FP inh inconclusive and RECQ1 inh-2 inconclusive.
`O=S(=O)(O)c1ccc2c(N=Nc3ccc(S(=O)(=O)O)c4ccccc34)c(O)c(S(=O)(=O)O)cc2c1` gave BLM helicase inh -2%, GCN5L2 inh -9% and TDP1 block inconclusive.
COc1cc(/C=C2\C(=O)ON=C2c2ccccc2)cc(OC)c1OC was read as BLM helicase inh 2%, RECQ1 inh-1 -2%, APE1 inh-1 -10%, RGS4 inhibitor inconclusive, GCN5L2 inh 0% and TDP1 block -1%.
Screening CCC(=O)O[C@@H]1CC(=O)O[C@H](C)C/C=C/C=C/[C@H](O)[C@H](C)C[C@H](CC=O)[C@H](O[C@@H]2O[C@H](C)[C@@H](O[C@H]3C[C@@](C)(O)[C@@H](OC(=O)CC)[C@H](C)O3)[C@H](N(C)C)[C@H]2O)[C@H]1OC returned APE1 inh-1 -3%[21 µM].
Screening O=C1/C(=C/c2ccc(O)c(O)c2)Oc2cc(O)ccc21 returned BLM helicase inh -15%, RECQ1 inh-1 inconclusive, APE1 inh-1 inconclusive, RGS4 inhibitor -10%, GCN5L2 inh -16%, DNA dye displace -5%, Endo IV inh 177%, APE1 inh-2 inconclusive, APE1 FP inh 27% and RECQ1 inh-2 56µM*.
For CC1(C)SC2C(N3C(=O)C(c4ccccc4)NC3(C)C)C(=O)N2C1C(=O)O (stereo not drawn) the results were BLM helicase inh -7%, RECQ1 inh-1 14µM*, GCN5L2 inh 1%, TDP1 block inconclusive, DNA dye displace -8%[57.1 µM], Endo IV inh 14%[57.1 µM], APE1 inh-2 inconclusive, APE1 FP inh inconclusive, RECQ1 conf 89µM* and ADP FP counter 32µM*.
C[C@@]1(C(=O)O)NCCc2cc(O)c(O)cc21 was read as BLM helicase inh 8.9µM*, RECQ1 inh-1 2.5µM*, APE1 inh-1 1.8µM*, RGS4 inhibitor 127%[56.9 µM], GCN5L2 inh inconclusive, DNA dye displace -12%[57.1 µM], Endo IV inh 161%[57.1 µM], APE1 inh-2 -2%, APE1 FP inh 20%[57.1 µM], RECQ1 conf -58% and ADP FP counter inconclusive.
`O=C(O)c1ccc(N2C(=O)c3cccc4c(C(=O)O)ccc(c34)C2=O)cc1` gave BLM helicase inh -8%, RECQ1 inh-1 inconclusive, APE1 inh-1 13µM*, RGS4 inhibitor 14%, GCN5L2 inh -14%, TDP1 block 2.8µM*, DNA dye displace -4%, Endo IV inh 5%, APE1 inh-2 inconclusive, APE1 FP inh -95% and RECQ1 inh-2 inconclusive.
`CC(C)(C)OC(=O)NCC(=O)NNC(=O)c1cc2ccccc2[nH]1` gave TDP1 block 0%.
`c1ccc2[nH]c(NCCCc3cnc[nH]3)nc2c1` gave BLM helicase inh -7%, RECQ1 inh-1 -2%, APE1 inh-1 -11%, GCN5L2 inh 54% and TDP1 block 27%.
For COc1ccc2[nH]cc(CCNc3ncnc4ccc(-c5ccoc5)cc34)c2c1 the results were BLM helicase inh -1%, RECQ1 inh-1 inconclusive, APE1 inh-1 -4%, GCN5L2 inh -16% and RECQ1 inh-2 inconclusive.
Screening NNC(=O)c1cc(O)c(O)c(O)c1 returned BLM helicase inh inconclusive, RECQ1 inh-1 3.2µM*, APE1 inh-1 0.89µM*, RGS4 inhibitor inconclusive, GCN5L2 inh -3%, DNA dye displace 3%, Endo IV inh 164%, APE1 inh-2 4µM*, APE1 FP inh 5%, RECQ1 conf 8%[114 µM] and ADP FP counter -11%[91.9 µM].
